# Measured values: article PMC8384837, “Expanding the binding specificity for RNA recognition by a PUF domain”
# Assays:
# Assay in all cases: yeast three-hybrid, YBZ-1, SC-Leu-His + 0.5 mM 3-AT, 4 days
# Conditions in all cases: tags: N-Gal4 AD-HA kept; label: inside an RPR1-promoter hybrid RNA with tandem MS2 sites; ssRNA
# [1] = target: PUM1 PUF domain R8-QFP (Homo sapiens, UniProt Q14671 828-1176, N1122Q;Y1123F;Q1126P)
# Summary of the method: (§1)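 Sequencing with Illumina followed PCR amplification of the repeat regions from transformants grown four days on SC-Leu (input) or SC-Leu-His + 0.5 mM 3-AT (selection). The transformants were strain YBZ-1 with a LexA–MS2 coat fusion and a HIS3 reporter, carrying Pumilio-1 PUF domain libraries and matching RNA elements. The interaction score is the log change in variant frequency from input to selection, computed in log2 with a pseudocount of 1 for absent variants.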
# [2] = target: PUM1 PUF domain R2-SWR (Homo sapiens, UniProt Q14671 828-1176, N899S;Y900W;Q903R)
# Summary of the method: as §1
# [3] = target: PUM1 PUF domain R3-LNA (Homo sapiens, UniProt Q14671 828-1176, C935L;R936N;Q939A)
# Summary of the method: as §1
# [4] = target: PUM1 PUF domain R3-KSS (Homo sapiens, UniProt Q14671 828-1176, C935K;R936S;Q939S)
# Summary of the method: as §1
# [5] = target: PUM1 PUF domain R3-LYT (Homo sapiens, UniProt Q14671 828-1176, C935L;R936Y;Q939T)
# Summary of the method: as §1
# [6] = target: PUM1 PUF domain R7-GRR (Homo sapiens, UniProt Q14671 828-1176, S1079G;N1080R;E1083R)
# Summary of the method: as §1
# [7] = target: PUM1 PUF domain R5-PRG (Homo sapiens, UniProt Q14671 828-1176, C1007P;Q1011G)
# Summary of the method: as §1
# [8] = target: PUM1 PUF domain R5-RRV (Homo sapiens, UniProt Q14671 828-1176, C1007R;Q1011V)
# Summary of the method: as §1
# [9] = target: PUM1 PUF domain R5-RHH (Homo sapiens, UniProt Q14671 828-1176, C1007R;R1008H;Q1011H)
# Summary of the method: as §1
# [10] = target: PUM1 PUF domain R5-SAP (Homo sapiens, UniProt Q14671 828-1176, C1007S;R1008A;Q1011P)
# Summary of the method: as §1
# [11] = target: PUM1 PUF domain R1-RSV (Homo sapiens, UniProt Q14671 828-1176, S863R;R864S;Q867V)
# Summary of the method: as §1
# [12] = target: PUM1 PUF domain R1-KLM (Homo sapiens, UniProt Q14671 828-1176, S863K;R864L;Q867M)
# Summary of the method: as §1
# [13] = target: PUM1 PUF domain R1-KRS (Homo sapiens, UniProt Q14671 828-1176, S863K;Q867S)
# Summary of the method: as §1
# [14] = target: T1, PUM1 PUF domain R6-RWW (Homo sapiens, UniProt Q14671 828-1176, N1043R;Y1044W;Q1047W)
# T1 sequence: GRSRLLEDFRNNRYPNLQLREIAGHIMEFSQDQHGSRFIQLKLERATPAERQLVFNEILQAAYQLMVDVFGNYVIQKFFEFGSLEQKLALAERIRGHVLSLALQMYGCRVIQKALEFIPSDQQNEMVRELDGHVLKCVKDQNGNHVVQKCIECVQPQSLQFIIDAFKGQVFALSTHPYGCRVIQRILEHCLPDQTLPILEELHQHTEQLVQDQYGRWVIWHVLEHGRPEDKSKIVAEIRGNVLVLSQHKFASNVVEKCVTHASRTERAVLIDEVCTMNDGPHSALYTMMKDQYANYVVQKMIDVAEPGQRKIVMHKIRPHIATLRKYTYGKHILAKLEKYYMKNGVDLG
# Summary of the method: as §1
# [15] = target: PUM1 PUF domain R4-LNA (Homo sapiens, UniProt Q14671 828-1176, N971L;H972N;Q975A)
# Summary of the method: as §1
# [16] = target: PUM1 PUF domain R7-GSK (Homo sapiens, UniProt Q14671 828-1176, S1079G;N1080S;E1083K)
# Summary of the method: as §1
# [17] = target: PUM1 PUF domain R1-GLQ (Homo sapiens, UniProt Q14671 828-1176, S863G;R864L)
# Summary of the method: as §1
# [18] = target: PUM1 PUF domain R1-RIM (Homo sapiens, UniProt Q14671 828-1176, S863R;R864I;Q867M)
# Summary of the method: as §1
# [19] = target: PUM1 PUF domain R1-SRE (Homo sapiens, UniProt Q14671 828-1176, Q867E)
# Summary of the method: as §1
# [20] = target: PUM1 PUF domain R5-NGS (Homo sapiens, UniProt Q14671 828-1176, C1007N;R1008G;Q1011S)
# Summary of the method: as §1
# Sequence of PUM1 PUF domain R1-KLM (Q14671 828-1176 S863K/R864L/Q867M): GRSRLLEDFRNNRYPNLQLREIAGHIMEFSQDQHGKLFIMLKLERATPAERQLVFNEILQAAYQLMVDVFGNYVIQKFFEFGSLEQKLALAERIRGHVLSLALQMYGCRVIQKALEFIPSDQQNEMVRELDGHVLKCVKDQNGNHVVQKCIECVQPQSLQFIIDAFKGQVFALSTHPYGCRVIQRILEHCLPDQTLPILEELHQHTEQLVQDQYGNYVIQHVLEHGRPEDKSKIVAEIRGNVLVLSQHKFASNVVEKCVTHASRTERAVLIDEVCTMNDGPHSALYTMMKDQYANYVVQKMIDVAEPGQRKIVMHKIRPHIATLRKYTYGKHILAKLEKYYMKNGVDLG
# Sequence of PUM1 PUF domain R5-SAP (Q14671 828-1176 C1007S/R1008A/Q1011P): as the sequence (Q14671 828-1176 S863K/R864L/Q867M) above, with K36S, L37R, M40Q, C180S, R181A, Q184P counted along it
# Sequence of PUM1 PUF domain R7-GSK (Q14671 828-1176 S1079G/N1080S/E1083K): as the sequence (Q14671 828-1176 S863K/R864L/Q867M) above, with K36S, L37R, M40Q, S252G, N253S, E256K counted along it
# Sequence of PUM1 PUF domain R5-RHH (Q14671 828-1176 C1007R/R1008H/Q1011H): as the sequence (Q14671 828-1176 S863K/R864L/Q867M) above, with K36S, L37R, M40Q, C180R, R181H, Q184H counted along it
# Sequence of PUM1 PUF domain R2-SWR (Q14671 828-1176 N899S/Y900W/Q903R): as the sequence (Q14671 828-1176 S863K/R864L/Q867M) above, with K36S, L37R, M40Q, N72S, Y73W, Q76R counted along it
# Sequence of PUM1 PUF domain R5-NGS (Q14671 828-1176 C1007N/R1008G/Q1011S): as the sequence (Q14671 828-1176 S863K/R864L/Q867M) above, with K36S, L37R, M40Q, C180N, R181G, Q184S counted along it
sequence,measurement,setting,value
GGCUAGAACUAGUGGAUCCCCCGGCGCCCGGCGGCUCGAGCCCGGGUAAGCGUAAAUAGUCUGCAUGCCGCCGGGCGCCAUGCCUGCAGGUCGACUCUAGAAAACAUG,binding signal,[1],4.49 log2 enrichment (interaction score)
GGCUAGAACUAGUGGAUCCCCCGGCGCCCGGCGGCUCGAGCCCGGGUAAGUGUAAACAGUCUGCAUGCCGCCGGGCGCCAUGCCUGCAGGUCGACUCUAGAAAACAUG,binding signal,[2],4.79 log2 enrichment (interaction score)
GGCUAGAACUAGUGGAUCCCCCGGCGCCCGGCGGCUCGAGCCCGGGUAAGUGUAAUUAGUCUGCAUGCCGCCGGGCGCCAUGCCUGCAGGUCGACUCUAGAAAACAUG,binding signal,[3],2.71 log2 enrichment (interaction score)
same,binding signal,[4],2.98 log2 enrichment (interaction score)
same,binding signal,[5],5.26 log2 enrichment (interaction score)
GGCUAGAACUAGUGGAUCCCCCGGCGCCCGGCGGCUCGAGCCCGGGUAAGUCUAAAUAGUCUGCAUGCCGCCGGGCGCCAUGCCUGCAGGUCGACUCUAGAAAACAUG,binding signal,[6],2.81 log2 enrichment (interaction score)
GGCUAGAACUAGUGGAUCCCCCGGCGCCCGGCGGCUCGAGCCCGGGUAAGUGUGAAUAGUCUGCAUGCCGCCGGGCGCCAUGCCUGCAGGUCGACUCUAGAAAACAUG,binding signal,[7],2.67 log2 enrichment (interaction score)
same,binding signal,[8],1.41 log2 enrichment (interaction score)
same,binding signal,[9],3.25 log2 enrichment (interaction score)
same,binding signal,[10],3.23 log2 enrichment (interaction score)
GGCUAGAACUAGUGGAUCCCCCGGCGCCCGGCGGCUCGAGCCCGGGUAAGUGUAAAUCGUCUGCAUGCCGCCGGGCGCCAUGCCUGCAGGUCGACUCUAGAAAACAUG,binding signal,[11],3.6 log2 enrichment (interaction score)
same,binding signal,[12],3.89 log2 enrichment (interaction score)
same,binding signal,[13],5.16 log2 enrichment (interaction score)
GGCUAGAACUAGUGGAUCCCCCGGCGCCCGGCGGCUCGAGCCCGGGUAAGUGUAAAUAGUCUGCAUGCCGCCGGGCGCCAUGCCUGCAGGUCGACUCUAGAAAACAUG,binding signal,[7],3.3 log2 enrichment (interaction score)
same,binding signal,[8],2.01 log2 enrichment (interaction score)
same,binding signal,[14],4.3 log2 enrichment (interaction score)
same,binding signal,[5],3.3 log2 enrichment (interaction score)
GGCUAGAACUAGUGGAUCCCCCGGCGCCCGGCGGCUCGAGCCCGGGUAAGUGUAUAUAGUCUGCAUGCCGCCGGGCGCCAUGCCUGCAGGUCGACUCUAGAAAACAUG,binding signal,[15],2.84 log2 enrichment (interaction score)
GGCUAGAACUAGUGGAUCCCCCGGCGCCCGGCGGCUCGAGCCCGGGUAAGUUUAAAUAGUCUGCAUGCCGCCGGGCGCCAUGCCUGCAGGUCGACUCUAGAAAACAUG,binding signal,[6],5.06 log2 enrichment (interaction score)
same,binding signal,[16],4.61 log2 enrichment (interaction score)
GGCUAGAACUAGUGGAUCCCCCGGCGCCCGGCGGCUCGAGCCCGGGUAAGUGUCAAUAGUCUGCAUGCCGCCGGGCGCCAUGCCUGCAGGUCGACUCUAGAAAACAUG,binding signal,[7],1.67 log2 enrichment (interaction score)
same,binding signal,[8],4.84 log2 enrichment (interaction score)
GGCUAGAACUAGUGGAUCCCCCGGCGCCCGGCGGCUCGAGCCCGGGUAAGUGUAAAUUGUCUGCAUGCCGCCGGGCGCCAUGCCUGCAGGUCGACUCUAGAAAACAUG,binding signal,[11],2.17 log2 enrichment (interaction score)
same,binding signal,[17],2.93 log2 enrichment (interaction score)
same,binding signal,[18],3.48 log2 enrichment (interaction score)
same,binding signal,[13],4.93 log2 enrichment (interaction score)
GGCUAGAACUAGUGGAUCCCCCGGCGCCCGGCGGCUCGAGCCCGGGUAAGUGUAAGUAGUCUGCAUGCCGCCGGGCGCCAUGCCUGCAGGUCGACUCUAGAAAACAUG,binding signal,[3],3.41 log2 enrichment (interaction score)
GGCUAGAACUAGUGGAUCCCCCGGCGCCCGGCGGCUCGAGCCCGGGUAAGUGUAAAUGGUCUGCAUGCCGCCGGGCGCCAUGCCUGCAGGUCGACUCUAGAAAACAUG,binding signal,[12],0.59 log2 enrichment (interaction score)
same,binding signal,[19],4.42 log2 enrichment (interaction score)
same,binding signal,[13],2.96 log2 enrichment (interaction score)
GGCUAGAACUAGUGGAUCCCCCGGCGCCCGGCGGCUCGAGCCCGGGUAAGUGUUAAUAGUCUGCAUGCCGCCGGGCGCCAUGCCUGCAGGUCGACUCUAGAAAACAUG,binding signal,[7],3.9 log2 enrichment (interaction score)
same,binding signal,[8],4.92 log2 enrichment (interaction score)
same,binding signal,[20],4.12 log2 enrichment (interaction score)
